# Experimental data reported in PubChem BioAssay (NCI).
# This is part of a sample that, as a whole, favours compounds with a hit. Of some 83,000 tested, about 20% had one in any assay.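 Single-dose data. Exposure time 48 hours. Values below 10 considered active.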 Values without a mark were called inactive. Active and inactive are the calls of the source.
# Assays:
# Assay in all cases: NCI-60 one-dose screen, 48 h (100 = growth as untreated, 0 = no growth, -100 = all killed)
# HCT-15 colon = settings: 10 µM unless noted
# HT29 colon = settings: 10 µM unless noted
# SNB-75 CNS = settings: 10 µM unless noted
# U251 CNS = settings: 10 µM unless noted
# PC-3 prostate = settings: 10 µM unless noted
# SK-MEL-5 melanoma = settings: 10 µM unless noted
# UACC-62 melanoma = settings: 10 µM unless noted
# LOX IMVI melanoma = settings: 10 µM
# SK-MEL-28 melanoma = settings: 10 µM unless noted
# SK-MEL-2 melanoma = settings: 10 µM unless noted
# EKVX NSCLC = settings: 10 µM unless noted
# SN12C renal = settings: 10 µM unless noted
# UO-31 renal = settings: 10 µM unless noted
# TK-10 renal = settings: 10 µM unless noted
# ACHN renal = settings: 10 µM unless noted
# CAKI-1 renal = settings: 10 µM unless noted
# A498 renal = settings: 10 µM unless noted
# CCRF-CEM leukemia = settings: 10 µM unless noted
# MOLT-4 leukemia = settings: 10 µM unless noted
SMILES,growth (HCT-15 colon),growth (HT29 colon),growth (SNB-75 CNS),growth (U251 CNS),growth (PC-3 prostate) [%],growth (SK-MEL-5 melanoma),growth (UACC-62 melanoma),growth (LOX IMVI melanoma),growth (SK-MEL-28 melanoma) [%],growth (SK-MEL-2 melanoma),growth (EKVX NSCLC) [%],growth (SN12C renal) [%],growth (UO-31 renal) [%],growth (TK-10 renal) [%],growth (ACHN renal) [%],growth (CAKI-1 renal) [%],growth (A498 renal) [%],growth (CCRF-CEM leukemia),growth (MOLT-4 leukemia)
CN(C)c1nc(NCCNS(=O)(=O)c2ccc(C3=Nc4c(N)nc(N)nc4NC(c4ccc(C(F)(F)F)cc4)C3)cc2)nc(Nc2ccc(F)cc2)n1 (stereo unspecified),18.7%,-69.6% (active),31.7%,0.0667% (active),17.8,-77.1% (active),-51% (active),-78.2% (active),14,-82% (active),26.2,30.8,84.7,59.4,58.5,63.1,41.6,8.86% (active),9.04% (active)
CCOC(=O)C1=C(N)N(c2ccccc2)C2=C(C(=O)CC(C)(C)C2)C1c1ccc([N+](=O)[O-])cc1 (stereo unspecified),86.4%,99.4%,104%,101%,68,96.5%,66.6%,85.5%,105,97.2%,86.4,98.4,95.7,113,87.9,68.4,114,89.1%,78.3%
COc1ccc(C2(SCCNCc3cc(N(C)C)ccn3)c3ccccc3C=Cc3ccccc32)cc1,2.66% (active),-43% (active),9.76% (active),0.439% (active),13.8,-20.3% (active),38%,2.34% (active),29.9,-34.9% (active),15.8,,33.7,50.3,37.7,26.5,65.9,8.49% (active),8.17% (active)
